The source of these data is PubChem BioAssay AID1345085 (National Center for Advancing Translational Sciences (NCATS), 2018).

Records with an inconclusive call do not appear. Values without a mark were called inactive. Activity calls are given as the source filed them. Calls follow the shape of the dose curve; as a rule, active = well fitted cell-killing curve with a large enough effect; inconclusive = small, poorly fitted or top-dose-only effect, or effect the other way; inactive = no such curve, though single readings can be large or run the other way.

This test relates to Hek293T. The test is described as follows: Confirmatory qHTS for gynecologic anti-cancer compounds from libraries of approved drugs and bioactive compounds. Also: nearly all actives have a fitted effect of over 55% in size. The conditions noted are these: gynecologic cancer cell panel viability, ATPlite luminescence, 48 h; series mostly up to 57.6 µM. The essentials: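 ATP-based luminescent viability (ATPlite) after 48 h drug treatment at 37 °C, 5% CO2, across 57.5 uM–0.977 nM in 1:3 steps. Cells seeded at 1,000 per well 16 h beforehand; IC50 values computed, HEK 293T as selectivity control.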
% is scaled to controls: 0 for no effect and ±100 for the full control effect; potency is read from the fitted curve at half-maximal effect.

For the molecule `CC[C@@]1(O)C(=O)OCc2c1cc1n(c2=O)Cc2c-1nc1ccccc1c2/C=N/OC(C)(C)C`, the Potency is 0.172 µM (active).

Consider `CCCCc1oc2ccccc2c1C(=O)c1cc(I)c(OCCN(CC)CC)c(I)c1`, for which the Potency was 79.4 µM (active).

As to `CCN(CC)CCOc1ccc(/C(=C(\Cl)c2ccccc2)c2ccccc2)cc1`, the Potency is 126 µM (active).

Consider `CC(C)c1nn(-c2c(Cl)cccc2Cl)c2nc(Cc3ccc(OCCO)cc3)[nH]c(=O)c12`, for which the Potency is 0.0306 µM (active).

In the case of `Cc1ccccc1C(OCCN(C)C)c1ccccc1` (stereo unspecified), the Potency result is “inactive”.

`CN(C)C(CCOc1cccc2ccccc12)c1ccccc1` (stereo unspecified): the Potency entry is “inactive”.

Take `CC(C)C[C@H](NC(=O)[C@@H](NC(=O)c1cccc(-c2ccccc2)n1)[C@@H](C)O)B(O)O`: the Potency was 0.193 µM (active).

With `CCS(=O)(=O)N1CCN(c2ccc(Nc3ncc(C(N)=O)c(NC4CC4)n3)cc2)CC1`, the Potency was 17.2 µM (active).

As to `CNC(=O)c1nn(C)c2c1C(C)(C)Cc1cnc(Nc3ccc(N4CCN(C)CC4)cc3)nc1-2`, the Potency was 4.32 µM (active).

Consider `Cc1[nH]c2ccccc2c1CCNCc1ccc(/C=C/C(=O)NO)cc1`, for which the Potency was 0.193 µM (active).

For the molecule `Nc1nccc(Oc2ccc(NC(=O)c3c[nH]cc(-c4ccc(F)cc4)c3=O)cc2F)c1Cl`, the Potency is 13.7 µM (active).

`COc1ccc2c(c1)c(CC(=O)O)c(C)n2C(=O)c1ccc(Cl)cc1`: the Potency result is “inactive”.

For the molecule `Nc1ccc(C(=O)Nc2cccc(-c3nc(N4CCOCC4)c4oc5ncccc5c4n3)c2)cn1`, the Potency entry is “inactive”.

Turning to `C[C@@]1(C(=O)Nc2ccc(F)nc2)CCCN1c1nc(Nc2cc(C3CC3)[nH]n2)c2cccn2n1`, the Potency entry is “inactive”.

As for `Cc1ccc(C(=O)N(CCCN)C(c2nc3cc(Cl)ccc3c(=O)n2Cc2ccccc2)C(C)C)cc1` (stereo unspecified), the Potency is 0.0061 µM (active).

As to `COc1ccc2c(c1OC)C(=O)O[C@@H]2[C@H]1c2c(cc3c(c2OC)OCO3)CCN1C`, the Potency result is “inactive”.

`CN1CCCC(n2nc(Cc3ccc(Cl)cc3)c3ccccc3c2=O)CC1` (stereo unspecified): the Potency is 17.2 µM (active).

As to `CC[C@@]1(O)C(=O)OCc2c1cc1n(c2=O)Cc2cc3cc(O)ccc3nc2-1`, the Potency was 0.385 µM (active).

Consider `COc1cc2c(cc1-c1c(C)noc1C)ncc1[nH]c(=O)n(C(C)c3ccccn3)c12` (stereo unspecified), for which the Potency entry was “inactive”.

For the molecule `CN(NC(=O)CC(=O)NN(C)C(=S)c1ccccc1)C(=S)c1ccccc1`, the Potency was 0.0611 µM (active).

Consider `CC(C)Oc1ccc(C(=O)NC(CNC(=O)CN(C)C)Cc2ccc(-c3cn4cccc(C(C)O)c4n3)cc2)cc1Cl` (stereo unspecified), for which the Potency entry was “inactive”.

On to `Cn1cc(-c2[nH]c3cc(NC(=O)[C@H](N)C4CCCCC4)cc4c3c2C=NNC4=O)cn1`, for which the Potency was 0.432 µM (active).

Turning to `NC(=O)c1cccc2cn(-c3ccc([C@@H]4CCCNC4)cc3)nc12`, the Potency result was “inactive”.

As for `Cc1c(C)n(Cc2ccc(-c3ccccc3C(=O)O)cc2)c2ccc(C(=O)N[C@@H](C)c3ccc([N+](=O)[O-])cc3)cc12`, the Potency entry is “inactive”.

Turning to `COc1cccc2c1C(=O)c1c(O)c3c(c(O)c1C2=O)C[C@@](O)(C(=O)CO)C[C@@H]3O[C@H]1C[C@H](N)[C@H](O[C@@H]2CCCCO2)[C@H](C)O1`, the Potency was 10.9 µM (active).

On to `O=C(/C=C/c1cccc(S(=O)(=O)Nc2ccccc2)c1)NO`, for which the Potency is 1.88 µM (active).

Take `CCCCc1oc2ccc(NS(C)(=O)=O)cc2c1C(=O)c1ccc(OCCCN(CCCC)CCCC)cc1`: the Potency is 27.3 µM (active).

For the molecule `Cc1cnc(Nc2ccc(CN3CCOCC3)cc2)nc1Nc1cccc(S(=O)(=O)NC(C)(C)C)c1`, the Potency was 17.2 µM (active).

For `CN(C)C1CCN(C(=O)c2ccc(NC(=O)Nc3nc(N4CCOCC4)nc(N4CCOCC4)n3)cc2)CC1`, the Potency was 0.485 µM (active).

For the molecule `CC(C)n1nc(-c2cc3cc(O)ccc3[nH]2)c2c(N)ncnc21`, the Potency was 6.85 µM (active).

As to `CC(C)(C)C(=O)OCOP(=O)(COCCn1cnc2c(N)ncnc21)OCOC(=O)C(C)(C)C`, the Potency was 3.43 µM (active).

In the case of `CC(=O)O[C@H]1C(=O)[C@@]2(C)[C@H]([C@H](OC(=O)c3ccccc3)[C@]3(O)C[C@H](OC(=O)[C@H](O)[C@@H](NC(=O)c4ccccc4)c4ccccc4)C(C)=C1C3(C)C)[C@]1(OC(C)=O)CO[C@@H]1C[C@@H]2O`, the activity change, negative = viability loss is 4.91% [at 10.7 µM].

`CN(C)/N=N/c1nc[nH]c1C(N)=O`: the Potency entry is “inactive”.

`CCc1cccc(CC)c1NC(=O)N1Cc2[nH]nc(NC(=O)c3ccc(N4CCN(C)CC4)cc3)c2C1`: the Potency entry was “inactive”.

On to `CC(C)(C(=O)NCC(F)(F)C(F)(F)F)C(=O)NC1C(=O)Nc2ccccc2-c2ccccc21` (stereo unspecified), for which the Potency entry was “inactive”.

Consider `Cn1c(=O)c(-c2c(Cl)cccc2Cl)cc2cnc(Nc3cccc(C(=O)O)c3)nc21`, for which the Potency result is “inactive”.
